High-throughput results from PubChem.
FBW7 act – activators of human E3 ligase FBW7. Q969H0. AlphaScreen FBW7–phospho-cyclin E peptide binding, activator screen. normalized activity (activation), % at 26.1 µM. hit rate 0.13% among 650,000; in the data active = normalized activity above about 1.9%;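 note: purified mutant Fbw7 with reduced substrate affinity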
Target sequence (Q969H0 whole entry, looked up): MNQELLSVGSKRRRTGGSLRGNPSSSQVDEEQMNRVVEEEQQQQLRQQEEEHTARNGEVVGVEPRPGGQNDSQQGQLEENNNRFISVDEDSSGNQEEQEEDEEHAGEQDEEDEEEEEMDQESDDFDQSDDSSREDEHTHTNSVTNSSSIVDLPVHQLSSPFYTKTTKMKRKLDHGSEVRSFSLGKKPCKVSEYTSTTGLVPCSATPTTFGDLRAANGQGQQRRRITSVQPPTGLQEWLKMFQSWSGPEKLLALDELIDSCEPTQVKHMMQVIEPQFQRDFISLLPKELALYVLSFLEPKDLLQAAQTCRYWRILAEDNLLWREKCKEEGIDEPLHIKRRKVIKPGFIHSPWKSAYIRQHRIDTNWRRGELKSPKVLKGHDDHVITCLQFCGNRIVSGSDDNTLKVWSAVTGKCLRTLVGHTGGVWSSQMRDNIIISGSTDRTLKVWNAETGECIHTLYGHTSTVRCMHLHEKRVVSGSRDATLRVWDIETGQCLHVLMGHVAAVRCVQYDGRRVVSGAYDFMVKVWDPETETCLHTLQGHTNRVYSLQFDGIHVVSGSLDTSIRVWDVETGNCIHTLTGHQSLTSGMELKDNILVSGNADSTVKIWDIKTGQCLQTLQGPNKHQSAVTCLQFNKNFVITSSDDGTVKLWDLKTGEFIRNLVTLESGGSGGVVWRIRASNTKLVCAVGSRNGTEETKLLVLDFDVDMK
GPR151 ag – human GPR151 activation; Q8TDV0; PathHunter beta-arrestin GPR151 cells, luminescence; activation, % at 11.2 µM; hit rate 1% among 650,000; AID 1508602; in the data active = activation above about 4.9%;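 note: 0% = median of compound wells and 100% = cells with positive control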
MITF inh – blocks human microphthalmia-associated transcription factor; O75030; AlphaScreen MITF homodimerization, bead proximity signal; inhibition, % at 2.6 µM; hit rate 0.91% among 650,000; in the data active = inhibition above about 50%;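 note: 0% = vehicle wells with protein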
TEAD-YAP inh – TEAD-YAP interaction inhibition. HEK-TIYL cells, TEAD-Gal4/YAP UAS-luciferase luminescence. hit rate 1.4% among 640,000. AID 1259422. inhibition, % at 9.12 µM; in the data active = inhibition above about 32%;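 note: 0% = median of test compound wells and 100% = reference inhibitor wells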
An asterisk follows results filed as active. Compounds with a hit are over-represented: about 3.4% of the library has one in this group of screens.

SMILES	FBW7 act	GPR151 ag	MITF inh	TEAD-YAP inh
c1ccc(Nc2ccnc(Nc3ccc(N4CCOCC4)cc3)n2)cc1	-0.3	-0.2	7.2	0.6
Cc1c(Cl)cccc1NC(=O)CC(C)S(=O)(=O)c1ccc2c(c1)SCC(=O)N2 (centres undefined)	-0.1	-0.1	2.8	5.9
CCOC(=O)c1cnc2c(OC)cccc2c1NCCCN(CC)CC	-0.1	-1.3	-5.8	82.8*
Cn1cccc1/C=C1\CS/C(=C\c2cccn2C)C1=O	-0.5	0.9	67.9*	-10.8
Cc1cc(NC(=O)CSc2nc3ccccc3c(=O)n2CCC(=O)N2CCN(c3ccccc3)CC2)no1	0.0	-0.5	6.2	-9.3
C=CCN(c1ccccc1)S(=O)(=O)c1ccc(F)c(C(=O)Nc2ccc(OCC)cc2)c1	0.7	-0.8	15.2	38.7*
N#CC1=C(N)N(c2sc3c(c2C#N)CCCCC3)C2=C(C(=O)CCC2)C1c1ccccc1 (centres undefined)	-0.3	0.6	0.1	14.0
CCOC(=O)C1=C(C)NC2=C(C(=O)CC(c3cccs3)C2)C1c1ccsc1 (centres undefined)	0.2	-0.3	7.7	55.0*
Oc1c(Br)cc(CN2CCOCC2)c2cccnc12	-0.9	0.3	101.5*	75.0*
COc1ccc(CNS(=O)(=O)c2ccc(OC)c3ccccc23)cc1	0.0	3.5	-5.4	34.3*
CCOc1ccc(CNc2c(-c3ccc(Cl)cc3)c(=O)c2=O)cc1OC	0.4	0.8	7.2	12.0
CNC(=O)/C(C#N)=C/c1c(Oc2cccc(C)c2C)nc2ccccn2c1=O	0.0	-3.0	9.2	27.5
O=C(Nc1ccc2c(c1)CN(Cc1cccnc1)CC2)C1CCCO1 (centres undefined)	0.2	0.1	12.1	-0.2
OCCC1CCCCN1c1ccnc2c(-c3cccc(O)c3)cnn12 (centres undefined)	-0.3	-0.9	4.4	94.6*
Clc1ccccc1CN1CCN(c2ncccn2)CC1	0.1	-0.2	20.8	-4.1
CCC(=O)NC(c1ccc2c(c1)OCO2)c1cc(Cl)c2cccnc2c1O (centres undefined)	-0.4	-0.6	13.7	4.6
NC(=O)c1c(NC(=O)c2ccc(Br)o2)sc2c1CCCCC2	-0.1	-3.5	-4.5	85.2*
COC(=O)c1cnc(N2CCCCCC2)c2ccccc12	0.3	-0.6	2.9	-18.8
COc1ccc(-c2nc3sc4c(c3c(=O)[nH]2)CCCC4)c2ccccc12	0.2	0.7	11.9	-8.5
O=C1CCCN1CCCNc1nc(NCCO)c2ncn(C3CCCCC3)c2n1	1.9*	0.4	13.6	0.2
COc1ccc(C(C[N+](=O)[O-])Sc2cccc3cccnc23)cc1 (centres undefined)	-1.2	-1.4	16.2	57.4*
Oc1cccc(/C=N/NC(=S)N/N=C/c2cccc(O)c2O)c1O	-0.3	0.0	36.9	-1.4
CCCNc1ncnc2c1nc(Nc1cnccn1)n2C(C)C	0.0	-0.7	0.8	-0.6
COc1ccc(-c2cc(=O)oc3cc(O)c(Cl)cc23)cc1	0.0	0.6	-5.3	19.9
COc1cc(Cl)c(C)cc1NC(=O)COC(=O)c1cc(O)[nH]c(=O)c1	-0.6	-1.0	62.8*	18.2
SMILES	FBW7 act	GPR151 ag	MITF inh	TEAD-YAP inh
COC(=O)c1ccc2c(c1)C(=O)/C(=C/c1cccc(O)c1)O2	-0.1	-1.6	13.0	41.8*
N#CC1=C(N)Oc2c(ccc3cccnc23)C1c1cccc([N+](=O)[O-])c1 (centres undefined)	-0.4	0.8	8.8	48.6*
COc1ccc(S(=O)(=O)Oc2c(OC)cc(C=O)cc2OC)cc1	-0.1	0.4	-1.2	39.2*
c1ccc(-c2ccc(CN3CCSCC3)cc2)cc1	-0.4	0.2	11.7	-7.3
COc1ccc(S(=O)(=O)NCc2cccs2)cc1OC	-0.1	0.0	4.9	-2.9
Cc1ccc2oc(-c3cc(NC(=O)c4ccc(Cl)cc4)ccc3O)nc2c1	-0.1	-0.6	-8.4	-6.2
NC(=O)c1ccccc1Nc1cc(NC(=O)Cc2ccc3c(c2)OCO3)ncc1C(F)(F)F	0.6	-0.6	17.6	100.0*
Cc1ccc(/C=N/NC(=O)c2ccc3c(c2)OCO3)c(O)c1	0.0	1.4	6.8	55.6*
COc1ccc(OC)c(CN2CCSCC2)c1	-0.1	3.4	28.1	-7.8
O=C(Nc1ccc(-c2ccccc2)cc1)c1ccc(F)cc1	0.1	1.4	-20.5	-22.0
COc1ccccc1NC(=O)CN(c1ccc(C)cc1)S(=O)(=O)c1c(C)noc1C	-0.2	-0.1	2.7	4.9
OCCCNc1ccc2ncc(-c3cccc4ccccc34)n2n1	0.0	0.9	7.3	18.3
Cn1c(-c2ccccc2)cn2c3ccccc3nc12	0.6	-0.1	4.8	30.3
COc1ccc(-c2nc(NCCN(C(C)C)C(C)C)c3ncn(C(C)C)c3n2)cc1	0.1	1.3	-1.6	39.0*
NC(=NC(=O)c1ccccc1)c1c(CSc2ccc(Cl)cc2)[nH]n(-c2ccccc2)c1=O	-0.1	0.9	8.4	7.6
c1cncc(Nc2nc(Nc3ccc(N4CCOCC4)cc3)c3ncn(C4CCCCC4)c3n2)c1	-0.2	0.1	8.6	37.1*
CC1=C(C(=O)Nc2ccc(Br)cn2)C(c2ccsc2)C2=C(CC(C)(C)CC2=O)N1 (centres undefined)	0.2	1.2	-0.5	52.0*
CCCn1c(NC(=O)c2cccc(S(=O)(=O)N(C)C(C)C)c2)nc2ccccc21	-0.1	3.0	12.6	33.6*
CCC(CO)Nc1ccc2ncc(-c3ccccc3F)n2n1 (centres undefined)	0.6	-1.2	2.4	41.5*
CC(C)[C@@H](CO)Nc1ccc2ncc(-c3cccc(CO)c3)n2n1	-0.3	-0.2	9.9	42.6*
CCN(CC)CCNc1cc(C)nc2c1C(=O)C(=O)C=C2N1CCCCC1	-0.2	-0.3	8.7	94.3*
COc1cccc(/C=N/NC(=O)C(=O)Nc2cccc(C(F)(F)F)c2)c1O	-2.5	0.6	6.0	58.9*
CN1CCN(c2ccc(-c3nc(NC4CC4)c4ncn(-c5ccsc5)c4n3)cc2)CC1	-0.2	0.7	5.0	48.6*
Cn1c2ccccc2c(=O)c2cc(N)ccc21	-0.1	0.5	18.1	-19.4
CCOC(=O)c1c(NC(=O)COC(=O)c2ccc[n+]([O-])c2)sc(C)c1C	-0.1	-0.3	-5.0	-6.2
Nc1c(C(=O)Nc2ccc(Cl)cn2)sc2nc3c(cc12)CCC3	0.3	4.0	12.1	93.5*
CC(=O)NC1=NN(C(C)=O)C(C)(c2cccc(OC(=O)c3ccccc3)c2)S1 (centres undefined)	0.2	-0.3	22.4	60.5*
c1cc(N2CCOCC2)ccc1Nc1nc(Nc2ccc(N3CCOCC3)cc2)c2ncn(C3CCCCC3)c2n1	-0.2	-1.2	52.1*	7.2
